Screening results deposited in PubChem by National Center for Advancing Translational Sciences (NCATS).
Hits are enriched below; roughly 1.2% of the tested compounds scored in any of these assays.
EPAC2 antagonist: blocks human EPAC2 exchange factor; Q8WZA2; Potency, µM (series often up to 114 µM), for inactives: top-dose activity, negative = inhibition, actives largely listed as inhibitors; EPAC2 GEF exchange of Rap1B-BODIPY-GDP, fluorescence; AID 720708; 360,000 tested, 0.18% active; note: % is set by controls: 0 for no effect and ±100 for the full control effect; nearly all actives have a fitted effect of over 45% in size
VDR inhibitor: blocks the human vitamin D receptor. AID 504847. 400,000 tested, 0.93% active. VDR-SRC2-3 peptide fluorescence polarization, 2 h. Potency, µM, inactives show max response, negative = inhibition, most hits filed as inhibitors. P11473; note: % is set by controls: 0 for no effect and ±100 for the full control effect
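Fluorescence polarization assay measuring small-molecule disruption of VDR binding to the coregulator peptide SRC2-3. Compounds were pin-transferred (23 nl) into the reagent mix and incubated 2 h at room temperature before reading.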
EPAC1 antagonist: antagonists of human EPAC1; Potency, µM (highest dose often 115 µM), without a hit: at the highest dose activity change, negative = inhibition, usual class: inhibitors; 360,000 tested, 0.14% active; O95398; EPAC1 GEF assay, Rap1b-BODIPY-GDP exchange fluorescence;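 note: plate controls were vehicle for no effect and positive control for full effect; nearly all actives have a fitted effect of over 50% in size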
EPAC2 agonist: agonists of human EPAC2 (RAPGEF4); 360,000 tested, 0.079% active; Q8WZA2; EPAC2 activation, biochemical qHTS; response scale: 100% = 6.5 mM cAMP response; Potency, µM (doses to about 154 µM), inactives show at the top dose activation, hits mostly activators; note: nearly all actives have a fitted effect of over 50% in size
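Exchange assay: 100 nM EPAC2 with 250 nM Rap1B-BODIPY-GDP and 50 uM GDP. Fluorescence (ex 480/em 540 nm) read every 5 min for 30 min at room temperature. Data normalized to 6.5 mM cAMP as agonist control.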
USP1-UAF1 inh: blocks the human USP1/UAF1 deubiquitinase complex; O94782; recombinant USP1/UAF1, Ub-Rhodamine cleavage fluorescence; Potency, µM (series often up to 57.1 µM), without a hit: at the highest dose activity change, negative = inhibition, most hits filed as inhibitors; 390,000 tested, 0.23% active; AID 743255; note: % is set by controls: 0 for no effect and ±100 for the full control effect; nearly all actives have a fitted effect of over 60% in size
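1 nM enzyme complex + cpd, 15 min RT; start with Ub-Rho 150nM final; kinetic fluorescence ex 480/em 540, 6 reads q60 s. Buffer 50mM HEPES pH 7.8, 0.5mM EDTA, 0.1 mg/ml BSA, 1mM TCEP, 0.01% Tween-20.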
EPAC1 agonist: agonists of human EPAC1. O95398. EPAC1 agonist qHTS, biochemical assay; response scale: 100% = response to 6.5 mM cAMP. Potency, µM (series often up to 154 µM), for the others: at the highest dose activation, most hits filed as activators. 360,000 tested, 0.073% active. AID 720707; note: nearly all actives have a fitted effect of over 60% in size
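Nucleotide exchange by EPAC1 (100 nM) on Rap1B–BODIPY-GDP (250 nM) in the presence of 50 uM GDP is tracked fluorescently at 480/540 nm over 30 min. Signals are normalized to a 6.5 mM cAMP control.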
Starred values were filed as active, the others as inactive; ? = inconclusive; . = no result given; ! = a repeat was not active; [ ] = remark or other dose. Calls come from the whole dose curve; as a rule, active = well fitted curve in the direction sought with a large enough effect; inconclusive = small, poorly fitted or top-dose-only effect, or another doubt; inactive = no such curve, though single readings can be large; an effect the other way counts as inactive or inconclusive. Potency is the fitted concentration of half-maximal effect.

SMILES	EPAC2 antagonist	VDR inhibitor	EPAC1 antagonist	EPAC2 agonist	USP1-UAF1 inh	EPAC1 agonist
CCOC(=O)c1c(CN(C)C)n(C)c2c(O)c(N=NC(N)=O)c3ccc(Br)cc3c12	0%	?	3%	-1%	35µM*	2%
CC1CN(C(=O)CCC(=O)NCc2cccc(Cl)c2)c2ccccc2S1 (stereo unspecified)	.	-1%	.	.	-24%	.
Cc1ccc(NC(=O)Cn2c(=O)n(Cc3ccco3)c(=O)c3sc4ccccc4c32)cc1C	.	-3%	.	.	-24%	.
Cc1cc(N)ccc1N1CCCC1	6%	71µM*	-23%	-10%	?	-11%
Cc1cc(C)c(S(=O)(=O)Nc2ccc(-c3ccc(N4CCCCC4)nn3)cc2)c(C)c1	.	12%	.	.	-25%	.
COc1ccc(NC(=O)C(NC(=O)/C=C\c2ccc3c(c2)OCO3)c2ccccc2)cc1 (stereo unspecified)	.	-17%	.	.	-16%	.
COc1ccc(N2C(S)=C(C#N)C(=O)NC2c2ccco2)cc1 (stereo unspecified)	-13%	40µM*	3%	7%	0%	-7%
COC1=CC(=O)c2c(ccc3ncnc(N)c23)C1=O	40µM*	?	40µM*	-1%	0.89µM*	-6%
COc1cccc(/C=C/C(=O)c2cccc([N+](=O)[O-])c2)c1	9%	?	5%	7%	-12%	-2%
O=C(CCCc1ccccc1)Nc1ccccc1[N+](=O)[O-]	-3%	20µM*	-8%	4%	-9%	5%
COC(=O)c1sc(-c2ccc(Cl)cc2)cc1NC(=O)/C=C/C(=O)O	-12%	32µM*	3%	2%	-27%	-6%
O=C1NC(=O)c2c1c(-c1ccccc1)cc1[nH]c3ccc(O)cc3c21	.	-3%	.	.	.	.
O=C(c1ccccc1Cl)n1nc(-c2cccnc2)nc1NCc1ccc(F)cc1	.	11%	.	.	-19%	.
Cc1ccc(/C=C/C(=O)NCCc2ccccc2)o1	14%	71µM*	-7%	11%	-15%	8%
S=C(NCCCc1cnc[nH]1)NCCCN(CCc1ccccc1)c1ccc(Br)cn1	.	-7%	.	.	.	.
Cc1cc(O)c2ccccc2c1O	.	35µM*	.	.	.	.
Cc1ccc(S(=O)(=O)/N=C2\C(=O)c3ccccc3C([O-])=C2n2cc[n+](CCC(C)C)c2)cc1	8%	-3%	-5%	-7%	?	-1%
CCS(=O)(=O)N1CC(=O)N(c2cccc(C)c2C)C(C)(C(=O)NC2CCCCC2)C1 (stereo unspecified)	.	14%	.	.	-13%	.
COc1cc(-c2ccc(-[n+]3nc(-c4ccccc4)nn3-c3ccc([N+](=O)[O-])cc3)c(OC)c2)ccc1-[n+]1nc(-c2ccccc2)nn1-c1ccc([N+](=O)[O-])cc1	.	1%	.	.	.	.
CCS(=O)(=O)c1nc2ccccc2n1CC(=O)Nc1ccccc1C(=O)OC	.	7%	.	.	-9%	.
CC1CCCCC1NC(=O)COC(=O)c1c2c(nc3ccccc13)/C(=C\c1ccco1)CC2 (stereo unspecified)	-2%	1%	35µM*	-16%	?	-27%
CCNc1ccc(Br)cc(C(=O)/C=C/c2ccc(Cl)cc2Cl)c1=O	0%[57.1 µM]	79µM*	-23%	24%	?	10%
